Records with an inconclusive call do not appear. A call without a number means that no potency is given here. Unmarked numbers belong to inactive results. Calls of active or inactive are those of the source. The call rests on the fitted dose curve; in most records, active means well fitted inhibition curve with a large enough effect; inconclusive means small, poorly fitted or top-dose-only effect; inactive means flat fitted curve, though single readings scatter. Where a SMILES comes first, the peptide text is derived from it. Bridges are numbered along the chain shown (N, C = ends). [ ]: non-standard residue; d: D form. dPhe(4-Cl) = N[C@H](Cc1ccc(Cl)cc1)C(=O)O; d2Nal = N[C@H](Cc1ccc2ccccc2c1)C(=O)O; NMeY = CN[CH](Cc1ccc(O)cc1)C(=O)O; dCit = NC(=O)NCCC[C@@H](N)C(=O)O; d3Pal = N[C@H](Cc1cccnc1)C(=O)O
Tests used:
[1] = molecular target: Calcium and integrin-binding protein 1 (Homo sapiens) (UniProt Q99828); assay: Primary qHTS for Identification of Calcium Integrin Binding Protein 1 (CIB1) Competitor (AID 1508620);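 further: GST tagged CIB1 binding a fluorescein labelled alphaIIb integrin peptide tracer; top concentration of the series differs between compounds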
Method in brief: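 Fluorescence polarization competition: CIB1-GST (1 uM final) preincubated with compound 15 min at room temperature, then FITC-labeled alphaIIb peptide (100 nM final) added for another 15 min. Polarization read at Ex 480/Em 540.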

[2] = Primary qHTS for inhibitors of nuclear receptor binding SET domain protein 2 (NSD2) in an isogenic RCH-ACV NSD2 p.E1099K mutant (9B) (AID 1645876); further: nearly all actives have a fitted effect of over 70% in size; further: potency means the concentration at half of the fitted maximal effect

Calcium and integrin-binding protein 1 (Homo sapiens), sequence (Q99828 whole entry, looked up): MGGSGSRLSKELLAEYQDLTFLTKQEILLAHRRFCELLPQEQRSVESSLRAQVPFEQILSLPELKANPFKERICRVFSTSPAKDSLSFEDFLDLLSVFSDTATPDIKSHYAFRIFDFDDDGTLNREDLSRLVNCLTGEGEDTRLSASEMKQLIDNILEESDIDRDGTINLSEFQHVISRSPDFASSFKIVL

COc1cc(-c2ncn(/C=C\C(=O)OC(C)C)n2)cc(C(F)(F)F)c1
Potency [1]: inactive | Potency [2]: 129 nM (active)

C=CC1(C)C=C2CCC3C(C)(C)C(O[C@@H]4O[C@@H](CO)[C@H](O)[C@H]4O)CCC3(C)C2CC1O[C@@H]1O[C@H](C)[C@H](O)[C@H](O)[C@H]1O (some centres undefined)
Potency [1]: inactive | Potency [2]: inactive

OCCc1ccc(O[C@@H]2O[C@H](CO)[C@@H](O)[C@H](O)[C@H]2O)cc1
Potency [1]: inactive | Potency [2]: inactive

CC(O)CO[C@@H]1O[C@H](CO)[C@@H](O)[C@H](O)[C@H]1O (some centres undefined)
Potency [1]: inactive | Potency [2]: inactive

CC(C)(O)/C=C/CC(C)(O)C1C(O)CC2(C)C3CCC4C(C)(C)C(=O)CCC4(C)C3CCC12C (centres undefined)
Potency [1]: inactive | Potency [2]: inactive

O=C(O)C(O[C@@H]1O[C@H](CO[C@@H]2O[C@H](CO)[C@@H](O)[C@H](O)[C@H]2O)[C@@H](O)[C@H](O)[C@H]1O)c1ccccc1 (some centres undefined)
Potency [1]: inactive | Potency [2]: inactive

COc1cc2c3c(cc4ccccc4c3c1O)NC2=O
Potency [1]: inactive | Potency [2]: inactive

C=C1C(=O)O[C@H](CCC)[C@H]1C(=O)O
Potency [1]: inactive | Potency [2]: inactive

C=CC(=O)N1CCN(C(=O)CNc2cc(I)c(Cl)cc2O)CC1
Potency [1]: inactive | Potency [2]: 5150 nM (active)

CC(C)=CCC[C@](C)(O[C@@H]1O[C@H](CO)[C@@H](O)[C@H](O)[C@H]1O)[C@H]1CC[C@]2(C)[C@@H]1[C@H](O)CC1[C@@]3(C)CC[C@H](O)C(C)(C)C3[C@@H](O[C@@H]3O[C@H](CO)[C@@H](O)[C@H](O)[C@H]3O[C@@H]3OC[C@@H](O)[C@H](O)[C@H]3O)C[C@]12C (some centres undefined)
Potency [1]: inactive | activity change, negative = viability loss [2]: -22.1% [at 9.23 µM]

CC1CCC2(C(=O)O)CCC3(C)C(=CCC4C5(C)CCC(O)C(C)(CO)C5CCC43C)C2C1(C)O (centres undefined)
Potency [1]: inactive | Potency [2]: inactive

CC1(CCOC2OC(CO)C(O)C(O)C2O)CCC23OC2(C1)C(O)CC1C(C)(C(=O)O)CCCC13C (centres undefined)
Potency [1]: inactive | Potency [2]: inactive

C[C@H]1CC(=O)Nc2cccc(-c3cnn(C(C)(C)C)c3)c2N1
Potency [1]: inactive | Potency [2]: inactive

CC[C@H]1OC(=O)[C@](C)(F)C(=O)[C@H](C)[C@@H](O[C@@H]2O[C@H](C)C[C@H](N(C)C)[C@H]2O)[C@](C)(OC)C[C@@H](C)C(=O)[C@@H](C)[C@H]2N(CCCCn3cc(-c4cccc(N)c4)nn3)C(=O)O[C@]12C
Potency [1]: inactive | Potency [2]: 20500 nM (active)

COc1ccc2cc(C(C)C(=O)Oc3ccc(C(N)=S)cc3)ccc2c1 (centres undefined)
Potency [1]: inactive | Potency [2]: inactive

CC1(C)CCC2(C(=O)OC3OCC(O)C(O)C3O)CCC3(C)C(=CCC4C5(C)CC(O)C(OC6OC(COC7OCC(O)C(O)C7O)C(O)C(O)C6O)C(C)(C)C5CCC43C)C2C1 (centres undefined)
Potency [1]: inactive | activity change, negative = viability loss [2]: -10.4% [at 9.23 µM]

CC1CC(O)/C=C/C(O)C(O)CC(=O)Cc2c(Cl)c(O)cc(O)c2C(=O)O1 (centres undefined)
Potency [1]: inactive | Potency [2]: inactive

c1ccc(-c2ncc(CN3CCN(c4ncccn4)CC3)[nH]2)cc1
Potency [1]: inactive | Potency [2]: inactive

O=C1NC(=O)C(c2cn3c4c(cccc24)CCC3)C1c1c[nH]c2ccccc12 (centres undefined)
Potency [1]: inactive | Potency [2]: 1030 nM (active)

COc1cc(C)c(C(=O)Oc2cc(C)c(C(=O)Oc3cc(C)c(C(=O)NC(C)C(=O)O)c(O)c3)c(O[C@@H]3O[C@H](CO)[C@@H](O)[C@H](O)[C@H]3OC(C)=O)c2)c(OC)c1 (some centres undefined)
Potency [1]: inactive | Potency [2]: inactive

C=C1C[C@]23C[C@H]1[C@@H](O)C[C@H]2[C@@]12C=C[C@H](O)[C@@](C)(C(=O)O1)[C@H]2[C@@H]3C(=O)O
Potency [1]: inactive | Potency [2]: inactive

CCC(C)C1NC(=O)C2CCCN2C(=O)C(NC(C)=O)C(C)OC(=O)C(Cc2ccc(OC)cc2)N(C)C(=O)C2CCCN2C(=O)C(C(C)C)NC1=O (centres undefined) (Ac-TPIVP[NMeY](Me); ester 1-C; configuration not given here)
Potency [1]: inactive | Potency [2]: inactive

C=C1C[C@]23C[C@H]1CC[C@H]2C1=C[C@H]2OC(=O)[C@@](C)([C@H]1[C@@H]3C(=O)O)[C@H]2O
Potency [1]: inactive | Potency [2]: inactive

CN1c2ccccc2C(=O)N2CCC3c4ccccc4NC3C21 (centres undefined)
Potency [1]: inactive | Potency [2]: 2260 nM (active)

CC(=O)N[C@H](Cc1ccc2ccccc2c1)C(=O)N[C@H](Cc1ccc(Cl)cc1)C(=O)N[C@H](Cc1cccnc1)C(=O)N[C@@H](CO)C(=O)N[C@@H](Cc1ccc(O)cc1)C(=O)N[C@H](CCCNC(N)=O)C(=O)N[C@@H](CC(C)C)C(=O)N[C@@H](CCCN=C(N)N)C(=O)N1CCC[C@H]1C(=O)N[C@H](C)C(N)=O (Ac-[d2Nal][dPhe(4-Cl)][d3Pal]SY[dCit]LRP[dA]-NH2)
Potency [1]: inactive | Potency [2]: inactive

C=C1C(=O)O[C@@H]2/C=C(\C)C(=O)/C=C/[C@](C)(O)C[C@@H](OC(=O)C(C)C)[C@@H]12
Potency [1]: inactive | Potency [2]: 401 nM (active)

C=C1CCCC2(C)CC3(OC)OC(=O)C(C)=C3CC12 (centres undefined)
Potency [1]: inactive | Potency [2]: inactive

From PubChem BioAssay (NCATS)
